Laboratory results published in PubChem BioAssay (NCATS).
Records with an inconclusive call do not appear. Active and inactive are the calls of the source. The call rests on the fitted dose curve; in most records, active means well fitted curve in the direction sought with a large enough effect; inconclusive means small, poorly fitted or top-dose-only effect, or another doubt; inactive means no such curve, though single readings can be large; an effect the other way counts as inactive or inconclusive.

Key:
[1] = target: Glutaminase kidney isoform, mitochondrial (Homo sapiens) (UniProt O94925); assay: qHTS for Inhibitors of Glutaminase (GLS): LOPAC Validation (AID 624146);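 further: glutamate product detected by oxidase and peroxidase coupled Amplex red fluorescence gain; series mostly up to about 46 µM; nearly all actives have a fitted effect of over 60% in size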
Glutaminase kidney isoform, mitochondrial (Homo sapiens), sequence (O94925 whole entry, looked up, canonical isoform): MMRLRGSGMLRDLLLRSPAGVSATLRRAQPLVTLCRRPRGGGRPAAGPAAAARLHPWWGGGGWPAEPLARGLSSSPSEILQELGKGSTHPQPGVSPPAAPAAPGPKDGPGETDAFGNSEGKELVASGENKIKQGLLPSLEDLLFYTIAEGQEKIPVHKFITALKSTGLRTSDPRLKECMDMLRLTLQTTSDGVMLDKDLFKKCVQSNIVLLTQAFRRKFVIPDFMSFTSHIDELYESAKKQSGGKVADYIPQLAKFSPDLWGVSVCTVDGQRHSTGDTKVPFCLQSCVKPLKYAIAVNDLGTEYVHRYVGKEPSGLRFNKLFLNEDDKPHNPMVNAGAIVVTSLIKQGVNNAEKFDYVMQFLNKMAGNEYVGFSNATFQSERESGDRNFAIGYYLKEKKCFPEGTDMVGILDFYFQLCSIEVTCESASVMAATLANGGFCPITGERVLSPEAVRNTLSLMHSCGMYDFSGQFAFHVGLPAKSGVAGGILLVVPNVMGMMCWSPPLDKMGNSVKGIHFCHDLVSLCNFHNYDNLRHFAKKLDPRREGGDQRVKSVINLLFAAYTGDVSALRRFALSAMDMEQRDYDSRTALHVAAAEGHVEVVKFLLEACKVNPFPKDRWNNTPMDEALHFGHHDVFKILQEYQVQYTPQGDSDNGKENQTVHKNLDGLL
Summary of the method: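 Compounds were pin-transferred onto hKGA, after which L-glutamine (1 mM solution) and a detection mix of glutamate oxidase, HRP and Amplex Red were added. Initial and 30 min RT fluorescence reads were collected.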

[2] = qHTS of Trypanosoma Brucei Inhibitors: LOPAC Validation (AID 624147)
Summary of the method: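 In this concentration-response screen, enzyme-free wells defined baseline while DMSO plates tracked drift. Each reaction combined TbPYK, substrate, compound and 130 uM ADP for 45 min at room temperature. Kinase-Glo Plus luminescence gave the signal.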

[3] = target: Glucagon-like peptide 1 receptor (Homo sapiens) (UniProt P43220); assay: qHTS of GLP-1 Receptor Agonists: LOPAC Validation (AID 624148);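 further: higher luminescence signal means agonism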
Glucagon-like peptide 1 receptor (Homo sapiens), sequence (P43220 whole entry, looked up): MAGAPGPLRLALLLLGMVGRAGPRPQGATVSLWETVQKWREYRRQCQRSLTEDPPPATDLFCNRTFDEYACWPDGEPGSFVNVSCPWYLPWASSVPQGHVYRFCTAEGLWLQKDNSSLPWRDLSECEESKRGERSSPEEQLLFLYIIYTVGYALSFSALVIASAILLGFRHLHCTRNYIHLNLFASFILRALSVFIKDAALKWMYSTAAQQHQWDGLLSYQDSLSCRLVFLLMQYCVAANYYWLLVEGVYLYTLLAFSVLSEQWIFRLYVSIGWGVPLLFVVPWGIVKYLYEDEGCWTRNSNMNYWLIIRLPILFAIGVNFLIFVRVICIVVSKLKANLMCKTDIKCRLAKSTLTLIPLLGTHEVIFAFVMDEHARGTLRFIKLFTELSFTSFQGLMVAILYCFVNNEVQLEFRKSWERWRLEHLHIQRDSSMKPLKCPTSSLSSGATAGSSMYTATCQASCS
Summary of the method: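 HEK293 cells stably co-expressing GLP-1R and a cAMP-responsive luciferase reporter, plated 12 hours before compound, then incubated 4-6 hr at 37 deg C. Luminescence read 12 min after detection reagent.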

[4] = qHTS of Nrf2 Activators: LOPAC Validation (AID 624149)
Summary of the method: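 Following overnight seeding in 5% FBS OPTI-MEM, AREc32_Fluc cells receive compounds for a 24 hr incubation at 37 deg C with 5% CO2. Steady-Glo is added, and after 30 min at RT luminescence is recorded.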

Measured: Potency

CO/N=C(\C(=O)N[C@@H]1C(=O)N2C(C(=O)O)=C(COC(C)=O)CS[C@H]12)c1csc(N)n1
inactive: all assays above

C#C[C@]1(O)CC[C@H]2[C@@H]3CCC4=Cc5oncc5CC4(C)[C@H]3CCC21C (stereo partly specified)
inactive: all assays above

OC[C@H]1O[C@@H](n2cnc3c(NC4CCCC4)ncnc32)[C@H](O)[C@@H]1O
inactive: all assays above

CCOC(=O)C1=C(C)NC(C)=C(C(=O)OCC)C1c1c(F)c(F)c(F)c(F)c1F
inactive: all assays above

OCC1O[C@H]([S-])[C@H](O)[C@@H](O)[C@@H]1O.[Au+] (stereo partly specified)
inactive: [1] | [3]

CN(C)c1ccc(/C=C2\C(=O)Nc3ccccc32)cc1
inactive: all assays above

O=C(O)CC1CC(c2ccccc2)=NO1 (stereo unspecified)
inactive: all assays above

CNCC[C@H](Oc1ccc(C(F)(F)F)cc1)c1ccccc1
inactive: all assays above

Nc1nc(Nc2ccccc2)nc2c1ncn2[C@@H]1O[C@H](CO)[C@@H](O)[C@H]1O
inactive: [1] | [2] | [4]

NCCNC(=O)c1ncsc1-c1cccc(F)c1
inactive: all assays above

CC(C)CC(NP(=O)(O)O[C@@H]1O[C@@H](C)[C@H](O)[C@@H](O)[C@H]1O)C(=O)NC(Cc1c[nH]c2ccccc12)C(=O)O (stereo partly specified)
inactive: [1] | [2] | [4]

COc1cc(SC)ccc1C(=O)N1CCC(Cc2ccccc2)CC1
inactive: all assays above

CCCCC#Cc1nc(NC)c2ncn([C@@H]3O[C@H](CO)[C@@H](O)[C@H]3O)c2n1
inactive: all assays above

Clc1ccc(N2CCN(Cc3cc4ccccn4n3)CC2)cc1
inactive: all assays above

O=C(CCCCCN1CCN(c2ccccc2-c2ccccc2)CC1)NC1CCCc2ccccc21 (stereo unspecified)
inactive: all assays above
